# PubChem BioAssay AID618 (Sanford-Burnham Center for Chemical Genomics, 2007)
# Among all 87,000 compounds or so, about 540 (0.62%) were called active. The rule behind the calls is not given here. What follows is part of a selection rich in actives, with near analogues and random picks from the rest. Where a call stands in place of a potency, no number is given. Potency and affinity values are given separately.
# Assay: MT1-MMP gene expression reporter suppression – cell-based, luciferase reporter, luminescence (AID 618);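 note: actives suppress MT1-MMP promoter-driven transcription so potencies describe inhibitors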
# Settings: MT1-MMP promoter luciferase reporter cells
row,SMILES,outcome
1,O=C(c1cc(-c2ccc(Cl)cc2)on1)N1CCOCC1,inactive
2,CC(=O)NCCSCCNC(C)=O,inactive
3,COc1ccc(Cl)cc1S(=O)(=O)N1CCN(C(=O)c2cc(OC)c(OC)c(OC)c2)CC1,inactive
4,CCN(C(=O)Cc1ccc(Br)cc1)C1CCCCC1,inactive
5,Cc1cccc(C)c1NC(=O)CSc1nnc(CCCCCNC(=O)OC(C)(C)C)o1,inactive
6,COc1ccc(CCNC(=O)C2CCN(S(C)(=O)=O)CC2)cc1OC,inactive
7,O=C(N1CCOCC1)n1nnc2ccccc21,inactive
8,CC(C)n1nnnc1C(c1ccc(F)cc1)N1CCN(C2CCCC2)CC1 (configuration not stated),inactive
9,c1ccc(-c2noc(-c3cccnc3)n2)nc1,inactive
10,Cc1cc(C)c2c(N)c(C(=O)NC3CC3)sc2n1,inactive
11,O=c1[nH]c(CN2CCN(c3ccc([N+](=O)[O-])cc3)CC2)nc2ccsc12,inactive
12,CS(=O)(=O)c1ccc2nc(NC(=O)c3ccco3)sc2c1,inactive
13,COc1ccc2c(c1)Cc1sc(NC(=O)c3ccco3)nc1-2,inactive
14,Cc1csc(NC(=O)CSc2nnc(-c3ccoc3C)o2)n1,inactive
15,COCCOC(=O)C1=C(C)NC2=C(C(=O)CCC2)C1c1cc2c(cc1Br)OCO2 (configuration not stated),inactive
16,O=C(Nc1ccc(F)cc1)c1ccccc1F,inactive

row,SMILES,outcome
1,CCCSc1nnc(Sc2nnnn2-c2ccccc2)s1,inactive
2,COCCNC(=O)Nc1ccc2nc(C)sc2c1,inactive
3,COc1ccccc1C1/C(=C(/O)c2ccc(Cl)cc2)C(=O)C(=O)N1CCN1CCOCC1 (configuration not stated),inactive
4,CCOC(=O)C1C(=O)NC(N2CCN(Cc3ccccc3)CC2)=NC1c1ccccc1 (configuration not stated),inactive
5,O=C(Nc1ccccc1C(=O)NCCCn1ccnc1)c1ccc(Cl)cc1Cl,inactive
6,CCc1ccc2oc(-c3cc(N)ccc3O)nc2c1,active
7,COc1ccccc1NC(=O)CC1C(=O)NCCN1C(=O)Nc1ccc(Cl)c(Cl)c1 (configuration not stated),inactive
8,COC(=O)C(C)Oc1ccc(=O)[nH]n1 (configuration not stated),inactive
9,CCc1ccc(OCc2nc(-c3ccccn3)no2)c(Br)c1,active
10,O=C1C/C(=C/NCc2ccccc2)C(=O)N1,inactive
11,CC1CN(Cc2nc3c(c(=O)[nH]c(=O)n3C)n2CC(N)=O)CC(C)O1 (configuration not stated),inactive
12,O=C(Nc1cc(C(F)(F)F)ccc1N1CCCCC1)c1ccco1,inactive
13,COCCn1c(C)cc(C(=O)COC(=O)c2ccc(-n3nc(C)cc3C)cc2)c1C,inactive
14,O=C(Nc1ccc(S(=O)(=O)N2CCOCC2)cc1)c1cccs1,inactive
15,CC(=O)c1c(C)[nH]c(C(=O)Nc2ccc(C)cn2)c1C,active
16,Cc1noc(NS(=O)(=O)c2ccc(NC(=O)CSc3nc4ccccc4[nH]3)cc2)c1C,inactive
